Laboratory results published in PubChem BioAssay (NCATS).
Records with an inconclusive call do not appear. Calls of active or inactive are those of the source. Unless noted, calls follow the shape of the dose curve; as a rule, active = well fitted curve in the direction sought with a large enough effect; inconclusive = small, poorly fitted or top-dose-only effect, or another doubt; inactive = no such curve, though single readings can be large; an effect the other way counts as inactive or inconclusive.

tested on: not listed separately; experiment: Cell Proliferation Assay against the HBL1 Cell Line (AID 651646); conditions: HBL1 DLBCL cells; at 46.1 µM (top of the series);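 also: cells exposed to compound for 48 h before reading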
Procedure, shortened: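 After a 48 h incubation of 500 HBL1 cells/well in phenol red-free RPMI plus 5% FBS, relative luciferase units from CellTiter-Glo gave percent activity against DMSO and 9.2 uM bortezomib (final) controls.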

Row | Compound | viability, percent of control [%]
1 | COc1cc2c(cc1OC)[C@@H]1C(=O)c3ccc4c(c3O[C@@H]1CO2)C=CC(C)(C)O4 | 18.7
2 | N#Cc1ccc(COC[C@H]2O[C@@H](n3c(NCc4ccc(Cl)c(Cl)c4)nc4c(N)ncnc43)[C@@H](O)[C@@H]2O)cc1 | 17.4
3 | Cn1c(Nc2ccc(C(F)(F)F)cc2)nc2cc(Oc3ccnc(-c4ncc(C(F)(F)F)[nH]4)c3)ccc21 | 33
4 | COc1cc(C)c(Sc2cnc(NC(=O)c3ccc(CNC(C)C(C)(C)C)cc3)s2)cc1C(=O)N1CCN(C(C)=O)CC1 (configuration not stated) | 12.9

tested on: not listed separately; experiment: Cell Proliferation Assay against the TMD8 Cell Line (Caspase readout at 8 hrs) (AID 651713); conditions: TMD8 lymphoma cells, caspase activation luminescence; series mostly up to 46.1 µM; caspase activation: at the top concentration; also: potency is read from the fitted curve at half-maximal effect;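 as to caspase activation: 0% = DMSO and 100% = 9.2 µM bortezomib caspase signal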
Procedure, shortened: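 Apoptosis readout: caspase 3/7 luminescence (Caspase-Glo), 15 min RT. Cells: TMD8, 500/well, RPMI + 5% FBS, no phenol red. Exposure 8 h, 37C. % activity vs DMSO = 0, bortezomib 9.2 uM final = 100.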

Row | Compound | caspase activation | Potency
5 | COc1cc2c(cc1OC)[C@@H]1C(=O)c3ccc4c(c3O[C@@H]1CO2)C=CC(C)(C)O4 | -7.88% (inactive) | –
6 | N#Cc1ccc(COC[C@H]2O[C@@H](n3c(NCc4ccc(Cl)c(Cl)c4)nc4c(N)ncnc43)[C@@H](O)[C@@H]2O)cc1 | – | 29.6 µM (active)
7 | Cn1c(Nc2ccc(C(F)(F)F)cc2)nc2cc(Oc3ccnc(-c4ncc(C(F)(F)F)[nH]4)c3)ccc21 | 10.2% (inactive) | –

tested on: not listed separately; experiment: qHTS assay for small molecule activators of the p53 signaling pathway (AID 651743; active = well fitted activation curve with a large enough effect in the signal ratio, not every such curve was filed as active; the % refers to the signal ratio; also: % of control where 0% means no effect); conditions: HCT-116 p53RE-bla, beta-lactamase FRET ratio, 16 h; stronger effect = higher value
Procedure, shortened: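 Here HCT-116 cells with an integrated p53-responsive beta-lactamase gene were incubated with compounds (16 hours, 37 C) after a 5-hour plating period; beta-lactamase activity was detected as fluorescence intensity via B/G FRET substrate.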

Row | Compound | activation
8 | C[C@]12CC[C@@H]3c4ccc(O)cc4CC[C@H]3[C@H]1CC[C@H]2O | 13.4% (inactive)
9 | Cc1cc(O)c2c(c1)C(=O)c1cccc(O)c1C2=O | -1.77% (inactive)
10 | OC[C@@H](O)[C@@H](O)[C@H](O)[C@@H](O)CO | -2.74% (inactive)
11 | CC(C=CC1=C(C)CCCC1(C)C)=CC=CC(C)=CC(=O)Nc1ccc(O)cc1 | 0.252% (inactive)
12 | O=C1c2cccc(O)c2C(=O)c2c(O)cc(CO)cc21 | 6.22% (inactive)

tested on: not listed separately; experiment: qHTS assay for environmental chemicals that activate the Aryl hydrocarbon Receptor (AhR) signaling pathway (AID 651777); conditions: 1A2-DRE human hepatoma cells, luciferase, 24 h; stronger effect = higher value; also: % of control where 0% means no effect; nearly all actives have a fitted effect of over 15% in size
Procedure, shortened: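 Reporter gene assay: hepatoma cells with DRE/CYP1A2-luciferase, 24 hr compound incubation at 37 C, 5% CO2, luminescence after One-Glo (30 min, RT).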

Row | Compound | activation
13 | C[C@]12CC[C@@H]3c4ccc(O)cc4CC[C@H]3[C@H]1CC[C@H]2O | 2.62% (inactive)
14 | Cc1cc(O)c2c(c1)C(=O)c1cccc(O)c1C2=O | 0.266% (inactive)
15 | OC[C@@H](O)[C@@H](O)[C@H](O)[C@@H](O)CO | 0.287% (inactive)
16 | CC(C=CC1=C(C)CCCC1(C)C)=CC=CC(C)=CC(=O)Nc1ccc(O)cc1 | -5.07% (inactive)
17 | O=C1c2cccc(O)c2C(=O)c2c(O)cc(CO)cc21 | 2.38% (inactive)

biological target: Peroxisome proliferator-activated receptor alpha (Homo sapiens) (UniProt Q07869); experiment: qHTS assay for small molecule agonists of the peroxisome proliferator-activated receptor alpha (PPARalpha) signaling pathway (AID 651778); conditions: PathHunter PPARalpha complementation, chemiluminescence, 6 h; max response: stronger effect = higher value; also: potency is read from the fitted curve at half-maximal effect; as to max response: % of control where 0% means no effect
Sequence (Q07869 whole entry, looked up): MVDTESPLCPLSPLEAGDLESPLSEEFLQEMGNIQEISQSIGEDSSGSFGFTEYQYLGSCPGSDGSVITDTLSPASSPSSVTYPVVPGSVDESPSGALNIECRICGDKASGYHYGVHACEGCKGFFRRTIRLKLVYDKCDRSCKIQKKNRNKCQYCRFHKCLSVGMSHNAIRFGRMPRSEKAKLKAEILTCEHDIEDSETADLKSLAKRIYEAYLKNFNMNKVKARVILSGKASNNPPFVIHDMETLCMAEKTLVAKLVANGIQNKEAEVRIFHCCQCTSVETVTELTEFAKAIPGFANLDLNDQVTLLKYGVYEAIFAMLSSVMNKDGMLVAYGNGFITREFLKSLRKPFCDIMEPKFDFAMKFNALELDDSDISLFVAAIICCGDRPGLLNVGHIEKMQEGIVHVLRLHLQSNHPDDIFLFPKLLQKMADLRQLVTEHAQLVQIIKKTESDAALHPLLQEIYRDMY
Procedure, shortened: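 Cells plated at 2,000/well and held overnight at 37 C, 5% CO2, then compound added by pin tool for 6 hr; after PathHunter detection reagent and 60 min at room temperature, chemiluminescence from enzyme complementation was read.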

Row | Compound | max response | Potency
18 | C[C@]12CC[C@@H]3c4ccc(O)cc4CC[C@H]3[C@H]1CC[C@H]2O | -1.17% (inactive) | –
19 | Cc1cc(O)c2c(c1)C(=O)c1cccc(O)c1C2=O | -1.41% (inactive) | –
20 | OC[C@@H](O)[C@@H](O)[C@H](O)[C@@H](O)CO | -1.39% (inactive) | –
21 | CC(C=CC1=C(C)CCCC1(C)C)=CC=CC(C)=CC(=O)Nc1ccc(O)cc1 | – | 8.91 µM (active)
22 | O=C1c2cccc(O)c2C(=O)c2c(O)cc(CO)cc21 | -2.01% (inactive) | –
